Source: PubChem BioAssay (National Center for Advancing Translational Sciences (NCATS))
Pf growth 48h = P. falciparum growth inhibition at 48 hours (one generation); P. falciparum luciferase growth in erythrocytes, 48 h; Potency, µM (top dose mostly 28.7 µM), for inactives: at the top dose activity change, negative = inhibition, most hits filed as inhibitors; hit rate 5.9% among 310,000; AID 504832; further: potency means the concentration at half of the fitted maximal effect; on the % scale 0 is the no-effect control and ±100 the full control effect
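Parasite viability was followed by luminescence of a genomically integrated firefly luciferase. Cultures held 0.1% parasitemia at 2% hematocrit (final), incubated under 5% CO2 at 37 C.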
HCV inhibitor = inhibitors of hepatitis C virus infection. hit rate 3.4% among 340,000. Potency, µM (highest dose often 41.8 µM), for the others: at the top dose activity change, negative = inhibition, most hits filed as inhibitors. Huh7.5.1 HCVcc-Cre infection, luciferase reporter, 44 h; further: potency means the concentration at half of the fitted maximal effect; on the % scale 0 is the no-effect control and ±100 the full control effect
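A cell-based infection assay in which seeded cells (1,000 per well) receive test compound after 4 h, are inoculated with HCVcc-Cre at approximately 0.5 moi, and are incubated 44 h before luminescence detection.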
Shiga inhibitor = blocks Shiga toxin action in Vero cells; Vero cells, Shiga toxin protein synthesis inhibition reporter; inhibition, % at 38.7 µM; hit rate 9.2% among 290,000; in the data active means inhibition mostly above about 28%, no sharp cut-off; inactive means mostly below about 43%; further: 0% is about no effect
Pf growth 96h = inhibits malaria parasite growth, 96 h; AID 504834; Potency, µM (highest dose often 28.7 µM), for inactives: at the top dose activity change, negative = inhibition, actives largely listed as inhibitors; hit rate 6.9% among 320,000; P. falciparum luciferase reporter growth, 96 h; further: potency means the concentration at half of the fitted maximal effect; on the % scale 0 is the no-effect control and ±100 the full control effect
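Delayed-death screen, second-generation endpoint: infected erythrocytes, 2% hematocrit, 0.05% parasitemia final; 96 hours at 37 C, 5% CO2; luciferase detection reagent; luminescence decrease equals reduced growth.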
Cycloheximide cs = counter-screen for Shiga toxin inhibitors: cycloheximide protein synthesis inhibition | max response, % | cell reporter, cycloheximide protein synthesis inhibition counterscreen | hit rate 12% among 300,000; in the data active means max response mostly above about 13%, no sharp cut-off; inactive means mostly below about 14%; further: read at 38.3 µM for the half of the compounds with a filed dose; 0% is about no effect
HCMV inh = inhibitors of human cytomegalovirus. HFF cells, HCMV-luciferase reporter, 72 h; active compounds read low. activity change, negative = inhibition, % at 57.5 µM. hit rate 4.5% among 410,000. AID 1259415; in the data active means activity change below about -60%; inconclusive means no clear call, values can overlap the other calls; inactive means above about -39%; further: on the % scale 0 is the no-effect control and ±100 the full control effect
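Two-dose cell screen: HFF monolayers treated with compounds and infected with luciferase-expressing HCMV at 1 PFU/cell, 72 h at 37C, then lysed for luciferase measurement.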
Active calls of the source: *; ? = inconclusive; nt = not tested or not shown; [ ] = remark or other dose. The list is not random: actives were taken first. Their share in the collection is about 21%. Unless noted, the call rests on the fitted dose curve; in most records, active means well fitted inhibition curve with a large enough effect; inconclusive means small, poorly fitted or top-dose-only effect, or another doubt; inactive means no such curve, though single readings can be large or run the other way.

SMILES | Pf growth 48h | HCV inhibitor | Shiga inhibitor | Pf growth 96h | Cycloheximide cs | HCMV inh
CCOc1ccc2nc(N3CCCC(C(=O)Nc4ccc(CC)cc4)C3)sc2c1 (stereo not drawn) | nt | nt | nt | nt | nt | -5.9
NC(=S)N/N=C/c1ccc(-c2ccccc2)o1 | ? | -20.2% | 36.4* | 49.4% | 24.3* | 6.2
COc1ccc(NC(=O)c2cc(C(C)C)on2)c(OC)c1 | 225.0% | -24.3% | 113.9* | ? | 53.4* | -4.9
Cn1c(-c2ccc3c(c2)OCO3)cc(=O)c2ccccc21 | ? | 13.0% | -7.2 | 11.1% | -2.9 | -26.9
O=C(CSc1nc(O)cc(=O)n1-c1ccccc1)Nc1ccc2c3c(cccc13)CC2 | ? | 8.5% | 1.9 | 8.28µM* | -1.6 | 22.0
Cc1ccc(-c2nnc(Nc3ccc(C(=O)N(C)C)cc3)c3ccccc23)cc1S(=O)(=O)NCC1CCCO1 (stereo not drawn) | 2.33µM* | ? | -3.3 | ? | -2.6 | -19.9
Cc1ccc(C(=O)NCc2cccc(C(F)(F)F)c2)cc1S(=O)(=O)N1CCCCC1 | ? | ? | nt | ? | nt | -65.9*
Cc1cc(=O)n(CC(=O)N2CCCCC2)c2c1c(C)nn2C | nt | nt | nt | nt | nt | -0.2
CC(=O)OC1CSC2c3ccccc3C(=O)N2Cc2sccc21 (stereo not drawn) | 3.7% | 10.5% | -6.8 | -1.9% | -1.6 | 6.5
O=C1CC2(CCN(C(=O)c3ccc(F)c(F)c3)CC2)Oc2ccccc21 | 0.1% | 25.7% | nt | 0.8% | nt | -31.0
CN1CCCN(C(=O)c2ccc(Cl)s2)CC1 | 18.9% | 9.4% | 6.0 | ? | 0.9 | -14.7
Cc1cc(Cl)c2oc(C(=O)N(C)CC3CCOCC3)c(C)c2c1 | 49.1% | -10.7% | 71.0* | ? | 38.2* | -3.8
COc1ccc(OC)c(C2c3[nH]c4ccccc4c3C[C@H]3C(=O)N(C4CC4)CC(=O)N23)c1 (stereo partly drawn) | ? | 5.1% | -10.8 | ? | -5.8 | 147.4
CC(=O)N(c1ccccc1)C1CCCC1 | -1.4% | 14.5% | -0.4 | 0.0% | -2.4 | -0.9
CCOc1ccc(NC(=S)Nc2cc(C)[nH]n2)cc1 | 40.2% | -6.4% | 62.2* | -5.9%[5.75 µM] | 26.9* | -34.1
COc1cccc(-c2nnc(NC(=O)c3ccco3)s2)c1 | 87.5% | 12.9% | 95.7* | -22.4% | 31.8* | -6.8
C/C(=C\c1ccccc1)CN1CCN(Cc2ccc(C)o2)C(CCO)C1 (stereo not drawn) | ? | 2.5% | -9.5 | 2.08µM* | 2.6 | ?
COc1ccc(C)cc1C1=Nc2ccccc2C1(C)C | -7.3% | 13.1% | 9.9 | -4.2% | 8.0 | ?
O=C(N/N=C/c1ccc(COc2ccc(Br)cc2)o1)c1ccc2c(c1)OCO2 | 2.1% | ? | 26.3 | -2.3% | 15.4* | 1.3
Cc1ccc(-c2nc3ccccc3nc2NN)cc1 | 448.7% | 14.9% | 52.8* | 283.8% | 40.6* | 205.6
Cc1cc2cc(CNC(=O)c3cccs3)ccc2n1C | ? | -25.5% | 55.6* | nt | 37.5* | -12.1
CCNc1nc(OC)nc(Oc2ccc(=O)n(-c3ccccc3)n2)n1 | 0.928µM* | -0.3% | 4.8 | 0.2%[5.75 µM] | 6.9 | 5.5
COc1cc(NS(=O)(=O)c2c(C)oc3c(F)c(F)c(F)c(F)c23)cc(OC)c1OC | ? | -20.8% | -6.1 | ? | -3.3 | 2.7
COc1ccccc1CNCC(=O)Nc1cc(S(=O)(=O)N2CCCCCC2)ccc1Cl | 9.28µM* | ? | -5.8 | ? | 4.8 | -23.0
OCC(O)CN1CCCC1 (stereo not drawn) | 26.7% | 2.6% | 22.5 | 54.2% | -1.1 | 58.9
O=c1oc2c(CN3CCCCC3)c(O)ccc2c2c1CCCC2 | nt | 16.2% | 2.3 | ? | 7.7 | -1.0
